PubChem BioAssay AID1159580 (chemical genetic matrix, 2015)
About 2,000 (36%) of roughly 5,500 compounds were called active. Inconclusive results (about 18%) are left out. Rule as the data show it: active = normalized growth mostly below about 0.91 (no sharp cut-off); inconclusive = no clear call, values can overlap the other calls; inactive = mostly above about 0.92. The list shows a part of the results.

Assay: chemical genetic growth profiling, strain panel (AID 1159580);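 also: tested at 20 µM; growth read once vehicle control cultures reached saturation at 30 °C; 1 = growth at the plate median or of vehicle wells; lower values mean less growth of the strain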
Settings: growth OD
[1] = S. cerevisiae deletion strains, locus YDL101C, strain DUN1, stronger effect = lower value
[2] = S. cerevisiae deletion strains, locus YHR030C, strain SLT2, stronger effect = lower value

Measured: normalized growth

COC(=O)c1cc([N+](=O)[O-])ccc1S(=O)(=O)Cc1ccc(Cl)cc1
inactive: S. cerevisiae deletion strains, locus YAR019C, strain CDC15, stronger effect = lower value 0.971 | S. cerevisiae deletion strains, locus YBL105C, strain PKC1, stronger effect = lower value 0.983 | S. cerevisiae deletion strains, locus YBR135W, strain CKS1, stronger effect = lower value 0.991 | S. cerevisiae deletion strains, locus YBR136W, strain MEC1, stronger effect = lower value 0.967 | S. cerevisiae deletion strains, locus YBR160W, strain CDC28, stronger effect = lower value 0.998 | S. cerevisiae deletion strains, locus YDL017W, strain CDC7, stronger effect = lower value 0.985 | S. cerevisiae deletion strains, locus YDL028C, strain MPS1, stronger effect = lower value 0.98 | [1] 0.987 | S. cerevisiae deletion strains, locus YDL108W, strain KIN28, stronger effect = lower value 0.988 | S. cerevisiae deletion strains, locus YDL132W, strain cdc53, stronger effect = lower value 0.991 | S. cerevisiae deletion strains, locus YDL214C, strain PRR2, stronger effect = lower value 0.952 | S. cerevisiae deletion strains, locus YDR052C, strain DBF4, stronger effect = lower value 0.996 | S. cerevisiae deletion strains, locus YDR054C, strain cdc34, stronger effect = lower value 0.983 | S. cerevisiae deletion strains, locus YDR226W, strain ADK1, stronger effect = lower value 0.985 | S. cerevisiae deletion strains, locus YDR477W, strain SNF1, stronger effect = lower value 0.948 | S. cerevisiae deletion strains, locus YER123W, strain YCK3, stronger effect = lower value 0.955 | S. cerevisiae deletion strains, locus YER133W, strain GLC7, stronger effect = lower value 0.956 | S. cerevisiae deletion strains, locus YFL009W, strain cdc4, stronger effect = lower value 0.99 | S. cerevisiae deletion strains, locus YFL029C, strain CAK1, stronger effect = lower value 0.974 | S. cerevisiae deletion strains, locus YFR003C, strain YPI1, stronger effect = lower value 0.992 | S. cerevisiae deletion strains, locus YFR019W, strain FAB1, stronger effect = lower value 0.974 | S. cerevisiae deletion strains, locus YFR028C, strain CDC14, stronger effect = lower value 0.981 | S. cerevisiae deletion strains, locus YGR040W, strain KSS1, stronger effect = lower value 0.941 | S. cerevisiae deletion strains, locus YGR052W, strain FMP48, stronger effect = lower value 1.04 | S. cerevisiae deletion strains, locus YGR092W, strain DBF2, stronger effect = lower value 0.946 | [2] 0.937 | S. cerevisiae deletion strains, locus YHR079C, strain IRE1, stronger effect = lower value 0.97 | S. cerevisiae deletion strains, locus YHR082C, strain KSP1, stronger effect = lower value 0.995 | S. cerevisiae deletion strains, locus YHR205W, strain SCH9, stronger effect = lower value 0.98 | S. cerevisiae deletion strains, locus YIL147C, strain SLN1, stronger effect = lower value 0.981 | S. cerevisiae deletion strains, locus YJL095W, strain BCK1, stronger effect = lower value 0.966 | S. cerevisiae deletion strains, locus YJL128C, strain PBS2, stronger effect = lower value 0.967 | S. cerevisiae deletion strains, locus YJL157C, strain FAR1, stronger effect = lower value 0.964 | S. cerevisiae deletion strains, locus YJR016C, strain ILV3, stronger effect = lower value 0.993 | S. cerevisiae deletion strains, locus YJR066W, strain TOR1 (second series), stronger effect = lower value 0.88 | S. cerevisiae deletion strains, locus YJR066W, strain TOR1, stronger effect = lower value 0.965 | S. cerevisiae deletion strains, locus YKL048C, strain ELM1, stronger effect = lower value 0.976 | S. cerevisiae deletion strains, locus YKL067W, strain YNK1, stronger effect = lower value 0.956 | S. cerevisiae deletion strains, locus YKL101W, strain HSL1, stronger effect = lower value 0.949 | S. cerevisiae deletion strains, locus YKL193C, strain SDS22, stronger effect = lower value 0.984 | S. cerevisiae deletion strains, locus YKL203C, strain TOR2, stronger effect = lower value 1 | S. cerevisiae deletion strains, locus YLR113W, strain HOG1, stronger effect = lower value 0.957 | S. cerevisiae deletion strains, locus YLR133W, strain CKI1, stronger effect = lower value 0.951 | S. cerevisiae deletion strains, locus YLR403W, strain SFP1, stronger effect = lower value 0.957 | S. cerevisiae deletion strains, locus YML070W, strain DAK1, stronger effect = lower value 0.958 | S. cerevisiae deletion strains, locus YMR001C, strain CDC5, stronger effect = lower value 0.984 | S. cerevisiae deletion strains, locus YMR205C, strain PFK2 (second series), stronger effect = lower value 0.957 | S. cerevisiae deletion strains, locus YMR277W, strain FCP1, stronger effect = lower value 0.992 | S. cerevisiae deletion strains, locus YNL006W, strain LST8, stronger effect = lower value 0.996 | S. cerevisiae deletion strains, locus YNL020C, strain ARK1, stronger effect = lower value 0.96 | S. cerevisiae deletion strains, locus YNL161W, strain CBK1, stronger effect = lower value 0.988 | S. cerevisiae deletion strains, locus YNL183C, strain NPR1, stronger effect = lower value 0.97 | S. cerevisiae deletion strains, locus YNL207W, strain RIO2, stronger effect = lower value 0.98 | S. cerevisiae deletion strains, locus YNL222W, strain SSU72, stronger effect = lower value 0.988 | S. cerevisiae deletion strains, locus YNL307C, strain MCK1 (second series), stronger effect = lower value 0.976 | S. cerevisiae deletion strains, locus YOL078W, strain AVO1, stronger effect = lower value 0.991 | S. cerevisiae deletion strains, locus YOL136C, strain PFK27, stronger effect = lower value 0.952 | S. cerevisiae deletion strains, locus YOR061W, strain CKA2, stronger effect = lower value 0.948 | S. cerevisiae deletion strains, locus YOR119C, strain RIO1, stronger effect = lower value 0.973 | S. cerevisiae deletion strains, locus YOR231W, strain MKK1, stronger effect = lower value 0.98 | S. cerevisiae deletion strains, locus YOR329C, strain SCD5, stronger effect = lower value 0.984 | S. cerevisiae deletion strains, locus YPL031C, strain PHO85, stronger effect = lower value 0.955 | S. cerevisiae deletion strains, locus YPL153C, strain RAD53, stronger effect = lower value 0.951 | S. cerevisiae deletion strains, locus YPL204W, strain HRR25, stronger effect = lower value 0.95 | S. cerevisiae deletion strains, locus YPL209C, strain IPL1, stronger effect = lower value 0.983 | S. cerevisiae deletion strains, locus YPL256C, strain CLN2, stronger effect = lower value 0.945 | S. cerevisiae deletion strains, locus YPR025C, strain CCL1, stronger effect = lower value 0.987 | S. cerevisiae deletion strains, locus YPR106W, strain ISR1, stronger effect = lower value 0.985 | S. cerevisiae deletion strains, locus YPR111W, strain DBF20, stronger effect = lower value 0.984 | S. cerevisiae deletion strains, strain NNK1, stronger effect = lower value 0.982 | S. cerevisiae deletion strains, strain TSCII, stronger effect = lower value 0.981

Cc1cc(S(=O)(=O)NC(Cc2ccc([N+](=O)[O-])cc2)C(=O)O)c(Cl)cc1Cl (centres undefined)
inactive: S. cerevisiae deletion strains, locus YAL013W, strain DEP1, stronger effect = lower value 1.01 | S. cerevisiae deletion strains, locus YBR229C, strain ROT2, stronger effect = lower value 0.996 | S. cerevisiae deletion strains, locus YCL061C, strain MRC1, stronger effect = lower value 1 | [1] 0.997 | S. cerevisiae deletion strains, locus YDR150W, strain NUM1, stronger effect = lower value 0.927 | S. cerevisiae deletion strains, locus YEL061C, strain CIN8, stronger effect = lower value 1.01 | S. cerevisiae deletion strains, locus YGR078C, strain PAC10, stronger effect = lower value 1 | S. cerevisiae deletion strains, locus YGR229C, strain SMI1, stronger effect = lower value 1.01 | [2] 1.07 | S. cerevisiae deletion strains, locus YHR087W, strain rtc3, stronger effect = lower value 1 | S. cerevisiae deletion strains, locus YJR043C, strain POL32, stronger effect = lower value 0.998 | S. cerevisiae deletion strains, locus YJR075W, strain HOC1, stronger effect = lower value 1 | S. cerevisiae deletion strains, locus YLR039C, strain RIC1, stronger effect = lower value 1.01 | S. cerevisiae deletion strains, locus YLR058C, strain SHM2 (second series), stronger effect = lower value 1 | S. cerevisiae deletion strains, locus YLR085C, strain ARP6, stronger effect = lower value 1.02 | S. cerevisiae deletion strains, locus YLR262C, strain YPT6, stronger effect = lower value 1 | S. cerevisiae deletion strains, locus YML094W, strain GIM5, stronger effect = lower value 1.02 | S. cerevisiae deletion strains, locus YMR219W, strain ESC1, stronger effect = lower value 0.995 | S. cerevisiae deletion strains, locus YMR263W, strain SAP30, stronger effect = lower value 1 | S. cerevisiae deletion strains, locus YNL128W, strain TEP1, stronger effect = lower value 1 | S. cerevisiae deletion strains, locus YNL153C, strain GIM3, stronger effect = lower value 0.995 | S. cerevisiae deletion strains, locus YNL298W, strain CLA4 (second series), stronger effect = lower value 1.01 | S. cerevisiae deletion strains, locus YNL322C, strain KRE1, stronger effect = lower value 1 | S. cerevisiae deletion strains, locus YNR030W, strain Alg12, stronger effect = lower value 1.01 | S. cerevisiae deletion strains, locus YPL055C, strain LGE1, stronger effect = lower value 1.04 | S. cerevisiae deletion strains, locus YPL241C, strain CIN2, stronger effect = lower value 1.02 | S. cerevisiae deletion strains, locus YPR135W, strain CTF4, stronger effect = lower value 0.988 | S. cerevisiae strains, strain wild type, stronger effect = lower value 1.01
